Common to all, as to experiment: BK channel mutant inhibitors and activators – cell-based, U2OS BacMam, thallium flux, beta subunits, selectivity assay, profiling panel (AID 1259406);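 also: initial slope of Thallos dye fluorescence rise after thallium is added; log ratio against the mean of 0.3% DMSO vehicle wells on the same plate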
Experiment [1] has as its system F380Y. To be noted: U2OS BacMam BK variants, at 30 µM.
Experiment [2] concerns F380Y/beta1. The note with it: U2OS BacMam BK variants, at 30 µM.
The subject of experiment [3] is F380Y/beta2Delta. The note with it: U2OS BacMam BK variants, at 30 µM.
Experiment [4] relates to F380Y/beta4. The note with it: U2OS BacMam BK variants, at 30 µM.
The target in experiment [5] is Calcium-activated potassium channel subunit alpha-1 (Homo sapiens) + Leucine-rich repeat-containing protein 26 (Homo sapiens) (UniProt Q12791+Q2I0M4). To be noted: U2OS BacMam BK variants, F380Y/Slo1WT/gamma1, at 30 µM.
Experiment [6] deals with R275C. To be noted: U2OS BacMam BK variants, at 30 µM.
The test system of experiment [7] is R275C/beta1. The note with it: U2OS BacMam BK variants, at 30 µM.
Experiment [8] deals with R275C/beta2Delta. The note with it: U2OS BacMam BK variants, at 30 µM.
Experiment [9] relates to R275C/beta4. The note with it: U2OS BacMam BK variants, at 30 µM.
For experiment [10], the system named is R275C/Slo1WT/beta2. To be noted: U2OS BacMam BK variants, at 30 µM.

Each structure is given as a SMILES string. Values without a mark were called inactive. The source made the active and inactive calls.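 The calls were made as follows: active = thallium flux through the channel raised or lowered by more than 3 SD from vehicle-only wells, actives on both sides; inactive = the rest.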

Sequence of Calcium-activated potassium channel subunit alpha-1 (Homo sapiens) + Leucine-rich repeat-containing protein 26 (Homo sapiens) (Q2I0M4 whole entry, looked up, one chain of several): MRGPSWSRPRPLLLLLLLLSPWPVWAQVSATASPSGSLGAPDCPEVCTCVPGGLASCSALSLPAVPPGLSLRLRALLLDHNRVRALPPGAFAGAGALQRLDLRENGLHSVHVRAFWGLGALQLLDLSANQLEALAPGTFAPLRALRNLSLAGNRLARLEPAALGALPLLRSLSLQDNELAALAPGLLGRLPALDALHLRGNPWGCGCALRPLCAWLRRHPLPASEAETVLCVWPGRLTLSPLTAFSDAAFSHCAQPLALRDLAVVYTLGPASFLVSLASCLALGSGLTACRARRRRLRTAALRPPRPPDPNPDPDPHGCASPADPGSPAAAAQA

With `Cc1nn(C)c(NCc2cccs2)c1[N+](=O)[O-]`, the log fold change Tl+ flux in [1] is 0.0023; in experiment [2], 0.00245; in experiment [3] it was 0.0628; in [4], 0.018; in [5], 0.0148; in [6], -0.00626. For the same compound, the log fold change Tl+ flux in [7] was -0.0048; in experiment [8] it was 0.028; in experiment [9], -0.0356; in [10] it was -0.0229.

`COC(=O)c1sccc1NN=C(C)c1ccc(NC(=O)C(Cl)Cl)cc1`: the log fold change Tl+ flux in [1] is 0.0593; in experiment [2], -0.0356; in experiment [3], 0.0103; in experiment [4], -0.0317; in experiment [5], 0.0385; in experiment [6], -0.0133. The log fold change Tl+ flux in [7] is -0.0386; in experiment [8], -0.0375; in [9] it was -0.0101; in experiment [10], 0.0362.

For the compound `Cc1ccc(S(=O)(=O)c2ncsc2SCc2ccc(Cl)cc2Cl)cc1`, the log fold change Tl+ flux is 0.0356 in experiment [1]; -0.0176 in experiment [2]; 0.0366 in [3]; -0.0184 in experiment [4]; 0.00897 in experiment [5]; -0.00241 in experiment [6]. Further, the log fold change Tl+ flux in experiment [7] was 0.0419; in experiment [8] it was -0.0166; in experiment [9] it was -0.0112; in experiment [10], -0.00155.

With `O=C1c2cccc3c(Sc4ccccc4)ccc(c23)C(=O)N1CCc1ccccn1`, the log fold change Tl+ flux in [1] is 0.00854; in experiment [2], -0.00319; in experiment [3] it was -0.0137; in [4], 0.0446; in experiment [5], 0.0111; in experiment [6] it was -0.0274. For the same compound, the log fold change Tl+ flux in [7] was -0.0207; in experiment [8] it was 0.02; in experiment [9], -0.00592; in experiment [10], 0.0318.

With `FC(F)(F)c1cc(-c2noc(-c3ccc4c(c3)CCO4)n2)cc(C(F)(F)F)c1`, the log fold change Tl+ flux was 0.118 (active) in [1]; 0.292 (active) in [2]; 0.24 (active) in experiment [3]; 0.269 (active) in experiment [4]; 0.0774 in experiment [5]; 0.0291 in experiment [6]. Also, the log fold change Tl+ flux in experiment [7] was 0.191 (active); in [8], 0.182 (active); in experiment [9] it was 0.0808 (active); in [10] it was -0.0138.

As for `CSc1nc(N)nc(-c2cccs2)n1`, the log fold change Tl+ flux was 0.02 in [1]; 0.0489 in [2]; 0.0165 in [3]; 0.0265 in experiment [4]; 0.0393 in experiment [5]; -0.0182 in [6]. For the same compound, the log fold change Tl+ flux was 0.00143 in experiment [7], 0.042 in experiment [8], 0.0144 in experiment [9] and 0.0475 in experiment [10].

For the compound `CCOC(=O)C(C#N)=CNc1ccccc1OC(F)(F)F`, the log fold change Tl+ flux in experiment [1] was -0.00694; in experiment [2] it was -0.036; in [3] it was 0.0178; in experiment [4], 0.027; in experiment [5], -0.0183; in experiment [6], -0.0335. Further, the log fold change Tl+ flux in [7] is -0.00201; in [8] it was -0.00638; in experiment [9], -0.0357; in [10] it was -0.0488.

In the case of `Cc1nc(-c2n[nH]c(=S)n2C)cs1`, the log fold change Tl+ flux was -0.0125 in experiment [1]; -0.0212 in experiment [2]; 0.0116 in experiment [3]; -0.0241 in experiment [4]; 0.0365 in experiment [5]; 0.0188 in experiment [6]. Further, the log fold change Tl+ flux was 0.00398 in experiment [7], 0.0232 in experiment [8], -0.0295 in experiment [9] and -0.00583 in experiment [10].

Take `Cc1cc(C)c2cc(C(=O)Nc3ccccc3SCc3cccc(Cl)c3F)[nH]c2c1`: the log fold change Tl+ flux is 0.0408 in experiment [1]; 0.0143 in experiment [2]; 0.00341 in [3]; -0.00891 in experiment [4]; -0.00142 in [5]; 0.000963 in experiment [6]. In addition, the log fold change Tl+ flux in experiment [7] is 0.041; in [8], 0.02; in [9], 0.00151; in experiment [10], 0.025.

As to `O=C1C(=Cc2cc(-c3ccccc3)c(C(F)(F)F)s2)CSc2ccc(Cl)cc21`, the log fold change Tl+ flux is 0.00549 in experiment [1]; 0.0168 in experiment [2]; 0.0287 in [3]; -0.022 in experiment [4]; -0.0261 in [5]; -0.00201 in experiment [6]. For the same compound, the log fold change Tl+ flux in experiment [7] is -0.0099; in [8], -0.0048; in experiment [9], 0.0191; in experiment [10], 0.0572.

For `O=S(=O)(c1ccc(-c2cc(C(F)(F)F)on2)s1)N1CCc2c([nH]c3ccc(F)cc23)C1`, the log fold change Tl+ flux is 0.0233 in experiment [1]; 0.0471 in [2]; 0.0355 in experiment [3]; 0.0473 in [4]; 0.0308 in [5]; 0.0283 in [6]. The log fold change Tl+ flux was -0.0189 in [7], 0.0168 in experiment [8], -0.00429 in experiment [9] and 0.00527 in experiment [10].

`O=S(=O)(Cc1nc(-c2ccc3c(c2)OCCO3)cs1)c1ccccn1`: the log fold change Tl+ flux in [1] was -0.0443; in experiment [2], -0.0373; in [3], 0.0231; in [4] it was -0.00916; in [5], -0.0733; in [6], -0.0303. The log fold change Tl+ flux was -0.0291 in [7], 0.0317 in [8], -0.00702 in experiment [9] and -0.0322 in experiment [10].

For `NC(CS(=O)(=O)Cc1ccco1)=NO`, the log fold change Tl+ flux in [1] was 0.0416; in experiment [2], 0.0173; in experiment [3], 0.00572; in [4], 0.019; in experiment [5] it was -0.0714; in experiment [6], -0.017. In addition, the log fold change Tl+ flux in [7] was -0.00211; in [8] it was -0.0186; in experiment [9] it was -0.0304; in experiment [10], -0.0219.
